Measurements: PubChem BioAssay AID743279 (National Center for Advancing Translational Sciences (NCATS), 2014)
The campaign covered roughly 360,000 compounds. About 17,000 (4.7%) were called active. About 5% were inconclusive and are not listed. This excerpt belongs to a sample that is enriched for actives. Unmarked numbers belong to inactive results. Rule as the data show it: active = activity change below about -50%; inconclusive = mostly about -30% to -49%; inactive = weaker than that.

Assay: qHTS for Inhibitors of Inflammasome Signaling: IL-1-beta AlphaLISA Primary Screen
Conditions: THP-1 LPS/ATP IL-1B secretion, 16 h; at 57.5 µM, active compounds read low
Outline: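 THP-1 cells pretreated 1 hr with compounds (up to 57.5 uM final), then stimulated with LPS (250 ng/mL final) plus ATP (1.25 mM final); secreted IL-1B measured by AlphaLISA after 16 hr, decreased signal indicating inhibition.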
% is scaled to controls: 0 for no effect and ±100 for the full control effect.

Compound	activity change
Cc1ccn(CC(=O)NC2CCCN(Cc3ccccc3F)C2)n1 (configuration not stated)	-22.3%
COc1ccc(CC(=O)NC(C)c2ccc(Cl)c(Cl)c2)cc1S(=O)(=O)N1CCOCC1 (configuration not stated)	-9.07%
OC(c1ccccc1)c1nc(/C=C/c2ccc(C(F)(F)F)cc2)cs1 (configuration not stated)	15.3%
COc1cccc(NC(=O)COC(=O)CCOc2ccccc2OC)c1	-1.64%
CN(C)CCNC(=O)/C(=C/c1cccc([N+](=O)[O-])c1)NC(=O)c1ccccc1	-4.01%
Clc1cc(NC2CCCCC2)ncn1	35.9%
COCCCn1c(C(=O)NC2CCCCC2)cc2c(=O)n3cccc(C)c3nc21	-7.13%
O=C(NC1CCCCCC1)C1CCN(C(=O)c2ccc(Cl)cc2)CC1	9.37%
CCc1c(C)sc(NC(=O)c2cccs2)c1C(N)=O	-92.1% (active)
Cc1cc(C(=O)O)ccc1[N+](=O)[O-]	-16.6%
Cc1nn(-c2ccccc2)c(Cl)c1/C=N/NC(=O)c1nn(C)cc1[N+](=O)[O-]	-65.7% (active)
CN(c1ccccc1)c1nc(N)c([N+](=O)[O-])c(NCc2ccco2)n1	-23.7%
COC(=O)Cn1nc(-c2ccccc2)c2cc(Cl)ccc21	-6.25%
O=C(COC(=O)Cc1ccccc1F)NCCc1ccccc1	6.36%
O=C(NCc1cccnc1)c1cc(C2CCCN(C(=O)C3CCCCC3)C2)on1 (configuration not stated)	-24.1%
CC(C)(C)c1ccc(S(=O)(=O)NC(=O)C2(C)CCN2C(=O)CC2CC2)cc1 (configuration not stated)	-3.72%
COc1ccc(C(C)=O)cc1CN1C(=O)NC2(CCCCC2C)C1=O (configuration not stated)	-5.22%
COc1cccc(NC(=O)N(C)C[C@@H]2Oc3ncc(Br)cc3C(=O)N([C@@H](C)CO)C[C@H]2C)c1	2.84%
O[C@H]1CN(Cc2cccs2)[C@@H](c2ccc(Cl)cc2)C[C@@H]1n1cc(C2CC2)nn1	30.3%
CCN(CC)CCNC(=O)c1ccc(NC(=O)c2c(F)cccc2Cl)cc1	-73.3% (active)
COc1ccc(Sc2ccc(NC(=O)c3cccc(Cl)c3)cc2C#N)cc1	-1.44%
O=C(/C=C/c1c(F)cccc1Cl)Nc1nn[nH]n1	19.3%
COc1cccc(C(=O)NNC(=O)/C=C/c2ccccc2)c1	12.5%

Compound	activity change
COc1ccc(CNC(=O)CN2C(=O)NC3(CCCc4sccc43)C2=O)cc1 (configuration not stated)	8.42%
CCOC(=O)C1(CCOc2ccccc2)CCN(Cc2cc(OC)cc(OC)c2)CC1	-89.9% (active)
O=C(CN1C(=O)NC2(CCCCC2)C1=O)NCCC1=CCCCC1	21.6%
CCOc1ccc(S(=O)(=O)NCCC(=O)NCC2CCCO2)cc1 (configuration not stated)	32.7%
Cc1cccc(C)c1NC(=O)N1CC(C)OC(C)C1 (configuration not stated)	-6.92%
NC(=O)C1(Nc2ccc(-c3ccccc3)cc2)CCCC1	3.69%
CN(C)C(=O)c1coc2nc3ccccc3nc12	25.5%
CCC(C(=O)NC(C)(C)C)n1c(-c2ccccc2)nc2ccccc21 (configuration not stated)	3.76%
O=c1[nH]c(CCl)nc2cc(-c3ccc(Cl)cc3)sc12	-93.8% (active)
N#C/C(=C\c1ccc(-c2cccc([N+](=O)[O-])c2)o1)C(=O)NCCN1CCOCC1	-79.4% (active)
CCOC(=O)c1ccc(COC(=O)CCc2nc(-c3ccccc3)c(-c3ccccc3)o2)cc1	31.5%
Cc1cc(Br)ccc1NC(=S)NC1CCCC1	0.7%
Cc1ccc(N(NC(=O)C(C)(C)O)C(=O)c2ccccc2)cc1C	38.2%
CC(C)C(=O)NC(NC(=S)NC1CCS(=O)(=O)C1)C(Cl)(Cl)Cl (configuration not stated)	15.4%
Cc1cc(NC(=O)Nc2ccccc2[N+](=O)[O-])no1	-17.8%
CCCC(=O)Nc1nc2ccc(NC(=O)c3c(F)c(F)c(OC)c(F)c3F)cc2s1	11.7%
NC(=O)C1(Nc2ccccc2Cl)CCCC1	-1.93%
CCCNC(=O)C[C@@H]1CC[C@@H]2[C@H](COC[C@H](O)CN2C(=O)c2cc(Cl)cc(Cl)c2)O1	35%
c1ccc(Nc2nc(N3CCOCC3)c3ccccc3n2)cc1	-109% (active)
O=C(CCCN1C(=O)/C(=C/c2cccs2)SC1=S)Nc1ccc(O)cc1	-71.2% (active)
COc1cccc(/C=C/C(=O)OCC(=O)N2CCCc3ccccc32)c1	-0.538%
O=C1COc2ccc(S(=O)(=O)Nc3ccc(OC(F)(F)F)cc3)cc2N1	6.28%
Cc1c(Cl)cccc1NC(=S)NCC(O)c1ccccc1 (configuration not stated)	-6.92%

Compound	activity change
O=C1/C(=C/c2ccc(F)cc2)SC(=S)N1CCCC(=O)N1CCCCC1CCO (configuration not stated)	-86.6% (active)
COc1c(O)cccc1-c1nnn(CCC(=O)OCC(=O)c2ccccc2)n1	14.4%
O=S(=O)(NCCCN1CCOCC1)c1ccc(F)c(Cl)c1	-0.644%
CC(C)CC(=O)Nc1ccc(Cc2ccncc2)cc1	-7.35%
Cc1cccc(N(C(=O)c2sc(C)nc2C)C(C(=O)NCC2CCCO2)c2ccccc2)c1 (configuration not stated)	17.8%
O=C(Nc1cccc(NC(=O)N2CCN(c3ccccc3)CC2)c1)N1CCN(c2ccccc2)CC1	-55.8% (active)
CC1=NN(c2cccc(Cl)c2)C(=O)C12CC(C)=C(C)CS2 (configuration not stated)	-78.4% (active)
O=C(C1=C[C@H](c2ccc(C(F)(F)F)cc2)C[C@H](OCc2ccc(CO)cc2)O1)N1CCN(Cc2ccccc2)CC1	-80.4% (active)
CCCCCCn1c(=O)n2n(c1=O)C[C@]1(OC(=O)NCc3ccc(OC)c(OC)c3)CN(S(=O)(=O)c3ccc(C)cc3)C[C@]1(O)C2	-2.71%
COc1ccc(NC(=O)N(C)C[C@@H]2OCc3cn(nn3)CCCC(=O)N([C@H](C)CO)C[C@H]2C)c(OC)c1	9.8%
CNS(=O)(=O)c1cccc(C(=O)OCC(=O)N2c3ccccc3NC(=O)C2(C)C)c1	11.2%
O=C(NC1CCN(Cc2ccccc2)CC1)c1cc(Br)c(Br)[nH]1	-123% (active)
CCCCC(O)(CCCC)C(=O)NN(C(=O)CCl)c1ccccc1	-78.2% (active)
COc1ccc(COC(=O)NC(C(=O)O)c2ccccc2)cc1 (configuration not stated)	7.03%
COc1cc(OC)cc(C(=O)NNC(=O)Cc2cccs2)c1	-1.89%
O=C(Nc1cnn(Cc2ccc(Cl)cc2)c1)C1CCCC1	-16.9%
COC(=O)C(Cc1c[nH]c2ccccc12)NC(=O)CCNC(=O)c1ccco1 (configuration not stated)	19.3%
CC(=O)c1cccc(NC(=O)COc2ccc(S(=O)(=O)N3CCOCC3)cc2)c1	-9.57%
Cn1c(Nc2cccc(Cl)c2)nc2ccccc21	-6.01%
Cc1cc(Nc2ccc(C(=O)N3CCCCC3)cc2)c2cccc(C)c2n1	-2.62%
COC(=O)Cc1ccc(OC2(C)CCN(Cc3ccc4c(c3)OCCO4)C2)cc1 (configuration not stated)	12.5%
C=CCNc1cnn(-c2ccc(C)cc2)c(=O)c1Cl	-16.2%
COc1ccc(/C=N/Nc2cc(N3CCOCC3)nc(C)n2)c(OC)c1	-8.96%

Compound	activity change
CCOC(=O)c1cccc(NC(=O)CN2C(=O)C3CC=CCC3C2=O)c1 (configuration not stated)	14.4%
CC(C)NC(=O)C1(C)CCCCCN1C(=O)c1ccc(-c2ccccc2)cc1 (configuration not stated)	-2.6%
CC(C)(O)C(=O)NN(C(=O)c1ccccc1)c1cccc(Br)c1	-15.5%
CC1Oc2ccccc2N(Cc2cccnc2)C1=O (configuration not stated)	-12.7%
C/C(COc1ccccc1)=N\NC(=O)c1nnn(-c2nonc2N)c1-c1ccc(C)cc1	-10.3%
c1ccc(Cn2nnc3c(NCC4CC4)ncnc32)cc1	-6.22%
CCCc1nc2c3ccccc3ccn2c1Cc1ccccc1C(F)(F)F	17.7%
CCOC(=O)COn1c(=O)c(-c2ccc(OCC)cc2)[n+]([O-])c2ccccc21	4.15%
CCOC(=O)C1(CCOc2ccccc2)CCN(C(=O)c2cncs2)CC1	-28.5%
CCCCCCCCOC1OC(CO)C(O)C(O)C1NC(C)=O (configuration not stated)	48.8%
C[C@@H]1CN([C@@H](C)CO)C(=O)c2cc(Br)cnc2O[C@H]1CN(C)Cc1ccc(-c2ccccc2)cc1	-13.1%
O=C(NCc1ccccc1)c1onc(CSc2ccncc2)c1C(=O)NCc1ccccc1	39.9%
CN(C)C(=O)CCc1ccc2c3c([nH]c2c1)[C@]1(C)[C@@H](C(=O)N2CCCCC2)C[C@H](CC(=O)NCCC2=CCCCC2)C(=O)N1CC3	-30%
C=CCNC(=O)/C(=C\c1cccc([N+](=O)[O-])c1)NC(=O)c1ccccc1	11.9%
CCn1cc(CN2CCCC(CNS(=O)(=O)Cc3ccccc3)C2)cn1 (configuration not stated)	7.8%
COc1cc2c(cc1OC)CN(C(=O)c1ccc(S(=O)(=O)N3CCCCCC3)cc1)CC2	-4.82%
C=CCOc1ccc(/C=N/NC(=O)C(C)Sc2ccccn2)cc1OCC (configuration not stated)	-1.69%
COc1ccc(CCNC(=O)c2ccc(NC(=O)CC3SC(N4CCCCC4)=NC3=O)cc2)cc1OC (configuration not stated)	-53.6% (active)
CCn1ccnc1CN1CCCC(C(=O)c2ccc3c4c(cccc24)CC3)C1 (configuration not stated)	-69.4% (active)
CC1(C)CC(CC(=O)O)C(=O)O1 (configuration not stated)	-17%
COc1ccc(-c2csc(Nc3ccccn3)n2)cc1	-86.3% (active)
CCC(C)Sc1nc(C)nc2c1c(=O)n(C)c(=O)n2C (configuration not stated)	11.7%
COC(=O)c1ccc(NC(=O)C23CC4CC(C2)CC(n2cnc(Cl)n2)(C4)C3)cc1	54.6%
